About 79,000 compounds went through this panel and 15% of them were active in at least one assay; those are over-represented in the sample as a whole. Values without a mark were called inactive. Active and inactive are the calls of the source. Rule as the data show it: active = growth inhibition above about 70%; inactive = the rest.

Assay [1] is described as follows: NCI Yeast Anticancer Drug Screen. Data for the rad50 strain (AID 155).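 Also: 0% = growth of vehicle-only cultures of the same strain.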 Particulars: S. cerevisiae rad50 strain growth inhibition, hits give high values. The gist of the method: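 Yeast carrying a defined DNA repair defect were exposed to test compounds, and growth was compared with vehicle-treated controls to give percent inhibition.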
Assay [2] is described as follows: NCI Yeast Anticancer Drug Screen. Data for the mec2-1 strain (AID 157). Particulars: S. cerevisiae mec2-1 strain, hits give high values. The gist of the method:
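Test agents were screened against the mec2-1 yeast strain, with defined DNA repair or cell cycle alteration. Growth was scored as inhibition against vehicle-only controls.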

The nature of assay [3]: NCI Yeast Anticancer Drug Screen. Data for the sgs1 mgt1 strain (AID 161).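 Also: 0% = growth of cultures given vehicle only.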 Conditions: S. cerevisiae sgs1 mgt1 strain, hits give high values. Summed up: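 Mutant yeast exposed to compound; growth scored against vehicle-only wells.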
A short description of assay [4]: NCI Yeast Anticancer Drug Screen. Data for the cln2 rad14 strain (AID 165).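 Also: 0% = growth equal to vehicle treated cultures.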 Conditions: S. cerevisiae cln2 rad14 strain, hits give high values. Summed up:
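Growth of compound-exposed yeast (cln2 rad14 genotype) measured and expressed as inhibition relative to vehicle.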

The nature of assay [5]: NCI Yeast Anticancer Drug Screen. Data for the bub3 strain (AID 167). Particulars: S. cerevisiae bub3 mutant strain, hits give high values. The gist of the method:
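Compounds were applied to a genetically altered yeast strain carrying a cell-cycle control defect. Growth inhibition was scored against vehicle-treated controls.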

Assay [6] can be described thus: NCI Yeast Anticancer Drug Screen. Data for the mlh1 rad18 strain (AID 175). Conditions: S. cerevisiae mlh1 rad18 strain growth inhibition, hits give high values. The gist of the method:
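In this whole-cell yeast screen, a strain with altered DNA damage repair is challenged with compound, and its growth is measured against matched vehicle-treated controls.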

The mark [7] stands for this setting: at 5.0 µM (retest, dose inferred, filed as 0.5).
[8] abbreviates: at 50.0 µM (retest, dose inferred, filed as 5.0).

For `COC(=O)c1ccc(C)cc1C1CN=NC12Cc1cc(C)ccc1C2=O` (configuration not stated), the growth inhibition was 10% in assay [1] (setting [7]); 50% in assay [1] (setting [8]); 5.35% in assay [1] (at 50.0 µM); 8% in assay [2] (setting [7]); 44% in assay [2] (setting [8]); 19.6% in assay [2] (at 50.0 µM). Further, the growth inhibition in assay [3] (setting [7]) is 5%; in assay [3] (setting [8]), 67%; in assay [3] (at 50.0 µM), 68.6%; in assay [4] (setting [7]), 6%; in assay [4] (setting [8]), 44%; in assay [4] (at 50.0 µM) it was 37.2%. The growth inhibition was 6% in assay [5] (setting [7]); 73% (active) in assay [5] (setting [8]); 46.1% in assay [5] (at 50.0 µM); 13% in assay [6] (setting [7]); 65% in assay [6] (setting [8]); 65% in assay [6] (at 50.0 µM).

Take `CC(O)CC(O)CC1CCCO1` (configuration not stated): the growth inhibition in assay [1] (setting [7]) was 5%; in assay [1] (setting [8]), 22%; in assay [1] (at 50.0 µM), 39.2%; in assay [2] (setting [7]) it was 1%; in assay [2] (setting [8]) it was 9%; in assay [2] (at 50.0 µM) it was 35.6%. The growth inhibition was 1% in assay [3] (setting [7]); 4% in assay [3] (setting [8]); 25.2% in assay [3] (at 50.0 µM); 2% in assay [4] (setting [7]); 9% in assay [4] (setting [8]); 33.1% in assay [4] (at 50.0 µM). For the same compound, the growth inhibition in assay [5] (setting [7]) was 3%; in assay [5] (setting [8]), 19%; in assay [5] (at 50.0 µM), 82.7% (active); in assay [6] (setting [7]) it was 3%; in assay [6] (setting [8]) it was 8%; in assay [6] (at 50.0 µM), 41.2%.

Take `COc1ccc(-n2cc(-c3ccc(Cl)cc3)c3c(N)ncnc32)cc1`: the growth inhibition in assay [1] (setting [7]) is 20%; in assay [1] (setting [8]) it was 99% (active); in assay [1] (at 50.0 µM), 95.6% (active); in assay [2] (setting [7]), 23%; in assay [2] (setting [8]) it was 99% (active); in assay [2] (at 50.0 µM), 94.6% (active). Besides, the growth inhibition is 63% in assay [3] (setting [7]); 99% (active) in assay [3] (setting [8]); 98.2% (active) in assay [3] (at 50.0 µM); 13% in assay [4] (setting [7]); 25% in assay [4] (setting [8]); 87.1% (active) in assay [4] (at 50.0 µM). The growth inhibition was 0% in assay [5] (setting [7]); 3% in assay [5] (setting [8]); 91% (active) in assay [5] (at 50.0 µM); 20% in assay [6] (setting [7]); 99% (active) in assay [6] (setting [8]); 88% (active) in assay [6] (at 50.0 µM).

For `Cc1[nH]c(=O)[nH]c(=S)c1C(=O)NC1C2CCCCC2NC2CCCCC21` (configuration not stated), the growth inhibition is 67% in assay [1] (setting [7]); 96% (active) in assay [1] (setting [8]); 75.5% (active) in assay [1] (at 50.0 µM); 49% in assay [2] (setting [7]); 97% (active) in assay [2] (setting [8]); 83.3% (active) in assay [2] (at 50.0 µM). In addition, the growth inhibition in assay [3] (setting [7]) is 49%; in assay [3] (setting [8]), 97% (active); in assay [3] (at 50.0 µM), 76.4% (active); in assay [4] (setting [7]), 74% (active); in assay [4] (setting [8]) it was 98% (active); in assay [4] (at 50.0 µM), 85% (active). Further, the growth inhibition in assay [5] (setting [7]) is 48%; in assay [5] (setting [8]), 97% (active); in assay [5] (at 50.0 µM) it was 77.8% (active); in assay [6] (setting [7]) it was 46%; in assay [6] (setting [8]), 96% (active); in assay [6] (at 50.0 µM), 71.9% (active).

For the compound `COc1ccc(C2c3cc4c(cc3OC(N3CCCC3)C2C)OCO4)c(OC)c1` (configuration not stated), the growth inhibition is -3% in assay [1] (setting [7]); 77% (active) in assay [1] (setting [8]); 94.5% (active) in assay [1] (at 50.0 µM); -5% in assay [2] (setting [7]); 53% in assay [2] (setting [8]); 94.2% (active) in assay [2] (at 50.0 µM). Further, the growth inhibition is 1% in assay [3] (setting [7]); 74% (active) in assay [3] (setting [8]); 88.2% (active) in assay [3] (at 50.0 µM); -4% in assay [4] (setting [7]); 68% in assay [4] (setting [8]); 71% (active) in assay [4] (at 50.0 µM). The growth inhibition in assay [5] (setting [7]) was -6%; in assay [5] (setting [8]), 68%; in assay [5] (at 50.0 µM) it was 87.8% (active); in assay [6] (setting [7]) it was -3%; in assay [6] (setting [8]), 82% (active); in assay [6] (at 50.0 µM), 93.5% (active).

Regarding `Brc1cc2c(c(Br)c1Br)C(Br)(Br)C(c1ccccc1)=N2`, the growth inhibition in assay [1] (setting [7]) was 6%; in assay [1] (setting [8]), 80% (active); in assay [1] (at 50.0 µM), 73.3% (active); in assay [2] (setting [7]), 10%; in assay [2] (setting [8]), 85% (active); in assay [2] (at 50.0 µM), 58.1%. For the same compound, the growth inhibition in assay [3] (setting [7]) is 25%; in assay [3] (setting [8]), 85% (active); in assay [3] (at 50.0 µM), 78.6% (active); in assay [4] (setting [7]) it was 3%; in assay [4] (setting [8]) it was 32%; in assay [4] (at 50.0 µM) it was 60.4%. Further, the growth inhibition in assay [5] (setting [7]) is 1%; in assay [5] (setting [8]) it was 90% (active); in assay [5] (at 50.0 µM) it was 27.6%; in assay [6] (setting [7]) it was 13%; in assay [6] (setting [8]), 89% (active); in assay [6] (at 50.0 µM), 75.3% (active).

Take `COc1cc(C/C(=C/c2ccc(OC)c3occc23)[N+](=O)[O-])cc(OC)c1OC`: the growth inhibition in assay [1] (setting [7]) was 18%; in assay [1] (setting [8]), 100% (active); in assay [1] (at 50.0 µM), 70.6% (active); in assay [2] (setting [7]), 29%; in assay [2] (setting [8]), 100% (active); in assay [2] (at 50.0 µM) it was 82.8% (active). Further, the growth inhibition was 31% in assay [3] (setting [7]); 99% (active) in assay [3] (setting [8]); 82.9% (active) in assay [3] (at 50.0 µM); 4% in assay [4] (setting [7]); 99% (active) in assay [4] (setting [8]); 64.8% in assay [4] (at 50.0 µM). In addition, the growth inhibition in assay [5] (setting [7]) was 12%; in assay [5] (setting [8]), 97% (active); in assay [5] (at 50.0 µM), 60.7%; in assay [6] (setting [7]) it was 23%; in assay [6] (setting [8]) it was 100% (active); in assay [6] (at 50.0 µM), 87.2% (active).

Consider `Clc1ccc(CN2COc3c(cc(Cl)c4cccnc34)C2)cc1Cl`, for which the growth inhibition in assay [1] (setting [7]) is 43%; in assay [1] (setting [8]), 97% (active); in assay [1] (at 50.0 µM), 95.4% (active); in assay [2] (setting [7]) it was -12%; in assay [2] (setting [8]) it was 97% (active); in assay [2] (at 50.0 µM), 97.5% (active). Further, the growth inhibition in assay [3] (setting [7]) is 10%; in assay [3] (setting [8]) it was 98% (active); in assay [3] (at 50.0 µM), 70.6% (active); in assay [4] (setting [7]), -11%; in assay [4] (setting [8]) it was 97% (active); in assay [4] (at 50.0 µM) it was 44.4%. The growth inhibition in assay [5] (setting [7]) was 3%; in assay [5] (setting [8]) it was 97% (active); in assay [5] (at 50.0 µM), -4.9%; in assay [6] (setting [7]) it was 13%; in assay [6] (setting [8]), 96% (active); in assay [6] (at 50.0 µM), 47.9%.

In the case of `O=C(O)CC(NC(=O)CP(=O)(O)O)C(=O)O.[NH-]C1CCCCC1[NH-].[Pt+2]` (configuration not stated), the growth inhibition in assay [1] (setting [7]) was 30%; in assay [1] (setting [8]), 24%; in assay [1] (at 50.0 µM), -2.95%; in assay [2] (setting [7]), 2%; in assay [2] (setting [8]), 3%; in assay [2] (at 50.0 µM), -27.1%. In addition, the growth inhibition in assay [3] (setting [7]) is 26%; in assay [3] (setting [8]) it was 11%; in assay [3] (at 50.0 µM) it was -27.9%; in assay [4] (setting [7]), 22%; in assay [4] (setting [8]), 16%; in assay [4] (at 50.0 µM), 20.8%. For the same compound, the growth inhibition was 18% in assay [5] (setting [7]); 23% in assay [5] (setting [8]); -12.2% in assay [5] (at 50.0 µM); 18% in assay [6] (setting [7]); 2% in assay [6] (setting [8]); -23.1% in assay [6] (at 50.0 µM).
